HCMV antiviral: human cytomegalovirus inhibition; activity change, negative = inhibition, % at 57.5 µM; 4.5% of 410,000 active; HFF cells, HCMV-luciferase reporter, 72 h; stronger effect = lower value; in the data active = activity change below about -60%; inconclusive = no clear call, values can overlap the other calls; inactive = above about -39%
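Cell-based, HFFs, 1000 cells/well, 16 h 37C; cpds in DMSO + HCMV-luc, MOI 1 PFU/cell; 72 h 37C; OneGlo luminescence after 5 min RT; norm. to buffer vs Salinomycin 10uM.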
FBPA Giardia inh: inhibitors of Giardia lamblia fructose-1,6-bisphosphate aldolase | A8B2U2 | 0.71% of 290,000 active | purified Giardia FBPA | AID 2451 | Potency, µM (series often up to 59.6 µM), without a hit: at the highest dose activity, negative = inhibition, most hits filed as inhibitors; note: potency is the fitted concentration of half-maximal effect; nearly all actives have a fitted effect of over 55% in size
Target sequence (A8B2U2 whole entry, looked up): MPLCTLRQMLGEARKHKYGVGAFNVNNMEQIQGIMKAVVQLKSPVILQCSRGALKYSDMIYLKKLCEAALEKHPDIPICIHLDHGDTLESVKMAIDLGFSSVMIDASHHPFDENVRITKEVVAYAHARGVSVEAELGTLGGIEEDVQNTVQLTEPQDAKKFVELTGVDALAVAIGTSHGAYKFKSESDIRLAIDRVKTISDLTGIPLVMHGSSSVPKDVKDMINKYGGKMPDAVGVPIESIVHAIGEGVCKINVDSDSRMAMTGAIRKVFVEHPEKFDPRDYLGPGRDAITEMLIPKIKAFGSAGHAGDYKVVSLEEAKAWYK
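40 nM FBPA preincubated 10 min at RT with compound (up to 57.5 uM final), then substrate plus GAPDH/TPI/NAD/arsenate coupling and diaphorase/resazurin added. Fluorescence read after 20 min at RT, 525/598 nm.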
Pf growth 48h: P. falciparum growth inhibition at 48 hours (one generation) | P. falciparum luciferase growth in erythrocytes, 48 h | Potency, µM (doses to about 28.7 µM), inactives show top-dose activity change, negative = inhibition, hits mostly inhibitors | 5.9% of 310,000 active | AID 504832; note: potency is the fitted concentration of half-maximal effect
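Cell-based growth assay: transgenic P. falciparum expressing firefly luciferase, cultured in red cells within RPMI 1640 containing 0.5% w/v Albumax, 24 mM bicarbonate and gentamycin. A drop in luciferase activity indicates inhibition.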
Sm TGR inh: S. mansoni TGR enzyme inhibition | Q962Y6 | purified TGR, DTNB reduction, TNB absorbance 405 nm | Potency, µM (doses to about 114 µM), without a hit: at the highest dose activity change, negative = inhibition, most hits filed as inhibitors | 3% of 360,000 active | AID 485364; note: potency is the fitted concentration of half-maximal effect; nearly all actives have a fitted effect of over 60% in size
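First, TGR (20 nM dispensed) and NADPH were mixed with compound. Second, a 15 min room-temperature incubation followed. Third, further NADPH and then DTNB were added to start the reaction. Finally, TNB absorbance was monitored kinetically.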
Pf growth 96h: inhibits malaria parasite growth, 96 h; P. falciparum luciferase reporter growth, 96 h; Potency, µM (titrated, usually from 28.7 µM), for the others: at the top dose activity change, negative = inhibition, usual class: inhibitors; 6.9% of 320,000 active; AID 504834; note: potency is the fitted concentration of half-maximal effect
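Luminescence readout: decreased luciferase signal marks inhibited growth of reporter-expressing P. falciparum in infected red cells (2% hematocrit, 0.05% parasitemia final), exposed to compound two generations (96 h, 37 C, 5% CO2).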
* marks the source's active call; other numbers are inactive results; [ ] = remark or other dose. This is a sample that favours compounds with a hit; in the whole collection about 14% have one here. Unless noted, calls come from the whole dose curve; as a rule, active = well fitted curve in the direction sought with a large enough effect; inconclusive = small, poorly fitted or top-dose-only effect, or another doubt; inactive = no such curve, though single readings can be large; an effect the other way counts as inactive or inconclusive. % is set by controls: 0 for no effect and ±100 for the full control effect.

`CCOC(=O)[C@]12CCC=C1N(Cc1ccc3c(c1)OCO3)C(=O)[C@H](CC(=O)NCc1ccc(C)o1)C2` gave HCMV antiviral 7.
`CC(=O)c1c(N2CCOCC2)nc2ccc(Cl)cc2c1-c1ccccc1` gave HCMV antiviral -24, FBPA Giardia inh 3%, Pf growth 48h inconclusive, Sm TGR inh 18% and Pf growth 96h -17%.
O=C(NC(=S)Nc1ccccc1N1CCOCC1)c1ccc(-c2ccccc2F)o1 was read as HCMV antiviral -18, FBPA Giardia inh -4%, Pf growth 48h 6%, Sm TGR inh -9% and Pf growth 96h 15µM*.
Screening Cc1ccccc1N(C)C(=O)C1CCCN(c2ncnc3c2nc2n3CCCCC2)C1 (stereo unspecified) returned HCMV antiviral -35, Pf growth 48h inconclusive, Sm TGR inh 0% and Pf growth 96h -3%.
CCOc1ccccc1NC(=O)CCS(=O)(=O)c1ccc2c(c1)oc(=O)n2C was read as HCMV antiviral 7 and Sm TGR inh -4%.
`CN1C(=O)N(C)C2(c3ccccc3)Nn3c(s/c(=C/c4ccco4)c3=O)=NC12c1ccccc1` (stereo unspecified) gave HCMV antiviral 45, FBPA Giardia inh -4%, Pf growth 48h 12µM*, Sm TGR inh inconclusive and Pf growth 96h 128%.
Cc1oc(S(=O)(=O)N2CCCCC2)cc1NC(=O)Nc1ccccc1 was read as HCMV antiviral 17, FBPA Giardia inh 0%, Pf growth 48h 1%, Sm TGR inh 10µM* and Pf growth 96h inconclusive.
COc1ccc(OCCSc2nc(C)nc3ccccc23)cc1 was read as HCMV antiviral -65*, FBPA Giardia inh -2%, Pf growth 48h inconclusive, Sm TGR inh 6% and Pf growth 96h -17%.
Screening COc1ccc(NC(=O)CCc2nc3c(C)nn(-c4ccc(C)cc4)c3n(C)c2=O)c(OC)c1 returned HCMV antiviral 9 and Sm TGR inh -2%.
For OCCNCc1ccc(-c2ccccc2)cc1 the results were HCMV antiviral 2, FBPA Giardia inh -5%, Pf growth 48h 11%, Sm TGR inh 7% and Pf growth 96h 28%.
Screening CCN(CC)S(=O)(=O)c1cc(NC(=O)CCNC(=O)c2ccco2)ccc1C returned HCMV antiviral -24, FBPA Giardia inh 9%, Pf growth 48h 9.3µM*, Sm TGR inh 4% and Pf growth 96h 6.6µM*.
`O=C(CC(c1ccccc1)c1ccccc1O)NCc1ccccc1Cl` (stereo unspecified) gave HCMV antiviral -38, FBPA Giardia inh -1%, Pf growth 48h inconclusive, Sm TGR inh 2% and Pf growth 96h inconclusive.
CN(C(=O)c1cnc(N2CCOCC2)c2ccccc12)c1ccccc1F was read as HCMV antiviral 4 and Sm TGR inh 8%.
`Cc1ccc(CN(C)C(=O)C2CCC(=O)N(CCc3ccccc3)C2)o1` (stereo unspecified) gave HCMV antiviral 59, FBPA Giardia inh -15%, Pf growth 48h -3%, Sm TGR inh 13µM* and Pf growth 96h inconclusive.
Cc1ccc(-n2nc(C(=O)N3CCC(C)CC3)c(=O)n(C)c2=O)cc1 was read as HCMV antiviral -3 and Sm TGR inh -5%.
`COc1ccc(CN2C(=O)Cc3c2nc(N)c2c(N)nc(N4CCOCC4)c(C#N)c32)cc1` gave HCMV antiviral 12, FBPA Giardia inh inconclusive, Pf growth 48h inconclusive, Sm TGR inh -15% and Pf growth 96h inconclusive.
Screening CCCCOc1ccccc1C1CC(=O)Nc2ccc3ccccc3c21 (stereo unspecified) returned HCMV antiviral -92* and Sm TGR inh 7%.
For CC(=O)c1ccc(N(C(=O)Cn2nnc(-c3ccccc3)n2)C(C(=O)NC2CCCCC2)c2ccccn2)cc1 (stereo unspecified) the results were HCMV antiviral 10, FBPA Giardia inh -1%, Pf growth 48h -20%, Sm TGR inh 5% and Pf growth 96h 9.3µM*.
`CN(Cc1cnc2nc(N)nc(N)c2n1)c1ccc(C(=O)NC(CCC(=O)O)C(=O)O)cc1C(F)(F)F` (stereo unspecified) gave HCMV antiviral -97*.
CCCC[n+]1ccn(-c2nc3ccccc3nc2[N-]S(=O)(=O)c2ccccc2)c1 was read as HCMV antiviral 20, FBPA Giardia inh 0%, Sm TGR inh -15% and Pf growth 96h 15µM*.
Screening CN(C)CCn1c2ccccc2c2nc3ccc([N+](=O)[O-])cc3cc21 returned HCMV antiviral -108*, FBPA Giardia inh -16%, Pf growth 48h 1.9µM*, Sm TGR inh 0% and Pf growth 96h inconclusive.
Screening COc1ccc(S(=O)(=O)N2CCN(Cc3cc(OC)c(OC)c(OC)c3)CC2)cc1 returned HCMV antiviral -26, FBPA Giardia inh inconclusive, Pf growth 48h inconclusive, Sm TGR inh 3% and Pf growth 96h -16%.
O=C(c1ccc(OC2CCN(Cc3ccc(F)cc3)CC2)cc1)N1CCCC1 was read as HCMV antiviral -19, FBPA Giardia inh 4%, Pf growth 48h inconclusive, Sm TGR inh 3% and Pf growth 96h inconclusive.
Screening C/C(=N\NC(=O)C(C)n1nc(C)c([N+](=O)[O-])c1C)c1ccccc1O (stereo unspecified) returned HCMV antiviral -101*, FBPA Giardia inh inconclusive, Pf growth 48h 9.3µM*, Sm TGR inh 3% and Pf growth 96h inconclusive.
COc1ccc(OC)c(S(=O)(=O)N2CCN(C(=O)CCc3ccccc3)CC2)c1 was read as HCMV antiviral 31.
`CNc1snc(C)c1C(=O)OCC(=O)c1ccc(OC)c(F)c1` gave HCMV antiviral -74*, Pf growth 48h 1%, Sm TGR inh 5% and Pf growth 96h -8%.
Screening COC(=O)[C@]12CCCCC=C1N(Cc1ccc(Cl)cc1Cl)C(=O)[C@H](CC(=O)NCCC(C)C)C2 returned HCMV antiviral -7.
For O=C(NC(N1CCOCC1)C(Cl)(Cl)Cl)c1ccccc1Cl (stereo unspecified) the results were HCMV antiviral 1, FBPA Giardia inh 2%, Pf growth 48h 229%, Sm TGR inh 20µM* and Pf growth 96h 37%.
For O=C1N=C(c2ccccc2)S/C1=C\c1cccs1 the results were HCMV antiviral 17, FBPA Giardia inh -18%, Sm TGR inh 4µM* and Pf growth 96h 39%.
`COc1ccc(NC(=O)C2CCN(c3nc(-c4ccc(OC)cc4)no3)CC2)cc1` gave HCMV antiviral -21, FBPA Giardia inh -1%, Pf growth 48h -16%, Sm TGR inh 11% and Pf growth 96h -4%.

Screening results as filed in PubChem BioAssay.
